# Source: PubChem BioAssay
# Activity calls are given as the source filed them.
# Assays:
# [1] = binders of probe aFSTL3 on microarray, primary screen, stem cell growth factor project, biochemical, small-molecule microarray, fluorescence 635/667 (AID 1064); conditions: higher = more signal;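 also: measures binding of the biotinylated anti-FSTL3 antibody to printed compounds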
# [2] = binders from COS7 lysate, DM2A8 probe, primary screen, torsin A project, cell lysate, small-molecule microarray, fluorescence 635/667 (AID 1065); conditions: higher = more signal, COS7 lysate expressing mutant human TOR1A
# [3] = binders of probe aFGF2 on microarray, primary screen, stem cell growth factor project, biochemical, small-molecule microarray, fluorescence 635/667 (AID 1067); conditions: higher = more signal;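 also: measures binding of biotinylated aFGF2 protein to printed compounds on slides; z-score merges feature fluorescence and signal-to-noise across triplicate slides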
# [4] = binders of probe aFGF10 on microarray, primary screen, stem cell growth factor project, biochemical, small-molecule microarray, fluorescence 635/667 (AID 1071); conditions: higher = more signal;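 also: score merges 667 nm spot intensity and signal to noise from triplicate slides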
# [5] = target: Neurogenic locus notch homolog protein 2 (Homo sapiens) (UniProt Q04721); assay: Notch2 binders on small-molecule microarrays, primary screen, biochemical, small-molecule microarray, 635 nm fluorescence, stem cell growth factors (AID 1073); conditions: Notch2 binding, higher = more signal
# [6] = target: Pro-neuregulin-1, membrane-bound isoform (Homo sapiens) (UniProt Q02297); assay: NRG1 binders on small-molecule microarrays, primary screen, psychiatric disease protein project, biochemical, small-molecule microarray, fluorescence 635/667 (AID 1075); conditions: NRG1 binding, 635 nm fluorescence, higher = more signal;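 also: score combines 667 nm spot fluorescence with signal to noise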
# [7] = system: Neuregulin-1 EGF-like domain; assay: binders of neuregulin-1 EGF-like domain, primary screen, biochemical, small-molecule microarray, 635 nm fluorescence (AID 1081); conditions: small-molecule microarray binding, higher = more signal;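 also: binding of the protein to compounds printed on small-molecule microarray slides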
# [8] = FRG1 promoter luciferase signal modulators, primary screen, FRG1 inhibition for FSHD, cell-based, C2C12 myotubes, firefly/Renilla luciferase, luminescence (AID 1084); conditions: higher = more signal, called active from +8 up or from −8 down
# [9] = binders of probe aFST on microarray, primary screen, stem cell growth factor project, biochemical, small-molecule microarray, fluorescence 635/667 (AID 1086); conditions: higher = more signal;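 also: score merges 667 nm fluorescence with signal-to-noise of each printed compound spot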
# [10] = binders of probe aHhip on microarray, primary screen, stem cell growth factor project, biochemical, small-molecule microarray, fluorescence 635/667 (AID 1087); conditions: higher = more signal;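 also: score merges spot fluorescence at 667nm with spot signal to noise ratio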
# [11] = system: PRMT1 (protein arginine N-methyltransferase 1); assay: PRMT1 binders on small-molecule microarrays, primary screen, biochemical, small-molecule microarray, 635 nm fluorescence (AID 1088); conditions: small-molecule microarray binding, higher = more signal;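 also: binding of Prmt1 protein to compounds spotted on small-molecule microarray slides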
# [12] = yeast growth modulation, basal conditions, primary screen, YJM789 clinical isolate, OD600, 24 h (AID 1089);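 also: growth of clinical yeast isolate S. cerevisiae YJM 789 seeded 1000 cells per well; test concentration not given here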; conditions: S. cerevisiae YJM789 growth, higher = more signal, called active from +8 up or from −8 down
# [13] = fission yeast growth modulation, primary screen, strain 972, OD600, 24 h, no modulator (AID 1090);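 also: basal condition with compound alone and no growth modifier present; test concentration not given here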; conditions: S. pombe 972 growth, higher = more signal, called active from +8 up or from −8 down
# [14] = S. cerevisiae growth modulation with rapamycin, primary screen, strain BY4716, OD600, 96 h (AID 1091); conditions: higher = more signal, called active from +8 up or from −8 down; also: test concentration not given here
# [15] = target: Torsin-1A-interacting protein 2 (Homo sapiens) (UniProt Q8NFQ8); assay: LULL1 binders on small-molecule microarray, primary screen, cell lysate, human LULL1 lysate, 635/667 nm fluorescence (AID 1092); conditions: hLULL1 lysate binding, 635 nm fluorescence, higher = more signal;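 also: probe is lysate of COS7 cells overexpressing human LULL1; score merges per-feature 667 nm fluorescence with signal-to-noise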
# [16] = E. coli growth modulation, two-sided OD650, primary screen, E. coli filamentation project, strain DRC41, 24 h (AID 1093); conditions: OD650, 24 h, higher = more signal, called active from +8 up or from −8 down;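 also: MC1000 strain lacking acrAB efflux and sulA so SOS filamentation is blocked; test concentration not given here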
# [17] = small-molecule microarray binders of probe aLefty2, primary screen, biochemical, biotinylated probe, 635/667 nm fluorescence (AID 1094); conditions: higher = more signal;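 also: score merges spot fluorescence near 667 nm with spot signal-to-noise ratio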
# [18] = system: Noggin (protein binding on small-molecule microarray); assay: Noggin binders on small-molecule microarray, primary screen, biochemical, 635/667 nm fluorescence (AID 1095); conditions: 635 nm fluorescence, higher = more signal;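 also: score merges 667 nm feature fluorescence with signal to noise over triplicate slides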
# [19] = target: Neurogenic locus notch homolog protein 3 (Homo sapiens) (UniProt Q9UM47); assay: NOTCH3 binders on small-molecule microarray, primary screen, biochemical, 635/667 nm fluorescence (AID 1096); conditions: NOTCH3 binding, 635 nm fluorescence, higher = more signal
# [20] = small-molecule microarray binders of probe aEGFR, primary screen, biochemical, biotinylated probe, 635/667 nm fluorescence (AID 1097); conditions: higher = more signal;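 also: probe is a biotinylated anti-EGFR antibody binding compounds printed on slides; score combines fluorescence near 667 nm and signal to noise of each spot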
# Pro-neuregulin-1, membrane-bound isoform (Homo sapiens), sequence (Q02297 whole entry, looked up, the tested form may be a part, canonical isoform): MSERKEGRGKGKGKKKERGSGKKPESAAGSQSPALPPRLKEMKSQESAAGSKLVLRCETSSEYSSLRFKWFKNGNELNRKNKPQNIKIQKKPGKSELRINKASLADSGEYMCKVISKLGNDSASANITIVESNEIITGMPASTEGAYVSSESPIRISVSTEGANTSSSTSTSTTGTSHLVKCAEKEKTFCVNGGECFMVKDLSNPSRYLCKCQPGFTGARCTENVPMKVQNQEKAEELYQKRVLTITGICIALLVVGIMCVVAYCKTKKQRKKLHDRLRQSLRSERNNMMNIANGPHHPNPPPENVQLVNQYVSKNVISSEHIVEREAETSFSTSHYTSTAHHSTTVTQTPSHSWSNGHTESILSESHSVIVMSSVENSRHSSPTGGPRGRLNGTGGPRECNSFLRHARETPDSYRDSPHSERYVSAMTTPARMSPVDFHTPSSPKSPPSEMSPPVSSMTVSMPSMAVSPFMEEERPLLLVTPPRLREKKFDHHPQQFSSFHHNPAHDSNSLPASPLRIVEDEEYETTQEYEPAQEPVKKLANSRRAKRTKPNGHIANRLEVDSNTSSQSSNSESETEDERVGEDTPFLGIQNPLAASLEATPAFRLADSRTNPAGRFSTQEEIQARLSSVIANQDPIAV
# Neurogenic locus notch homolog protein 3 (Homo sapiens), sequence (Q9UM47 whole entry, looked up): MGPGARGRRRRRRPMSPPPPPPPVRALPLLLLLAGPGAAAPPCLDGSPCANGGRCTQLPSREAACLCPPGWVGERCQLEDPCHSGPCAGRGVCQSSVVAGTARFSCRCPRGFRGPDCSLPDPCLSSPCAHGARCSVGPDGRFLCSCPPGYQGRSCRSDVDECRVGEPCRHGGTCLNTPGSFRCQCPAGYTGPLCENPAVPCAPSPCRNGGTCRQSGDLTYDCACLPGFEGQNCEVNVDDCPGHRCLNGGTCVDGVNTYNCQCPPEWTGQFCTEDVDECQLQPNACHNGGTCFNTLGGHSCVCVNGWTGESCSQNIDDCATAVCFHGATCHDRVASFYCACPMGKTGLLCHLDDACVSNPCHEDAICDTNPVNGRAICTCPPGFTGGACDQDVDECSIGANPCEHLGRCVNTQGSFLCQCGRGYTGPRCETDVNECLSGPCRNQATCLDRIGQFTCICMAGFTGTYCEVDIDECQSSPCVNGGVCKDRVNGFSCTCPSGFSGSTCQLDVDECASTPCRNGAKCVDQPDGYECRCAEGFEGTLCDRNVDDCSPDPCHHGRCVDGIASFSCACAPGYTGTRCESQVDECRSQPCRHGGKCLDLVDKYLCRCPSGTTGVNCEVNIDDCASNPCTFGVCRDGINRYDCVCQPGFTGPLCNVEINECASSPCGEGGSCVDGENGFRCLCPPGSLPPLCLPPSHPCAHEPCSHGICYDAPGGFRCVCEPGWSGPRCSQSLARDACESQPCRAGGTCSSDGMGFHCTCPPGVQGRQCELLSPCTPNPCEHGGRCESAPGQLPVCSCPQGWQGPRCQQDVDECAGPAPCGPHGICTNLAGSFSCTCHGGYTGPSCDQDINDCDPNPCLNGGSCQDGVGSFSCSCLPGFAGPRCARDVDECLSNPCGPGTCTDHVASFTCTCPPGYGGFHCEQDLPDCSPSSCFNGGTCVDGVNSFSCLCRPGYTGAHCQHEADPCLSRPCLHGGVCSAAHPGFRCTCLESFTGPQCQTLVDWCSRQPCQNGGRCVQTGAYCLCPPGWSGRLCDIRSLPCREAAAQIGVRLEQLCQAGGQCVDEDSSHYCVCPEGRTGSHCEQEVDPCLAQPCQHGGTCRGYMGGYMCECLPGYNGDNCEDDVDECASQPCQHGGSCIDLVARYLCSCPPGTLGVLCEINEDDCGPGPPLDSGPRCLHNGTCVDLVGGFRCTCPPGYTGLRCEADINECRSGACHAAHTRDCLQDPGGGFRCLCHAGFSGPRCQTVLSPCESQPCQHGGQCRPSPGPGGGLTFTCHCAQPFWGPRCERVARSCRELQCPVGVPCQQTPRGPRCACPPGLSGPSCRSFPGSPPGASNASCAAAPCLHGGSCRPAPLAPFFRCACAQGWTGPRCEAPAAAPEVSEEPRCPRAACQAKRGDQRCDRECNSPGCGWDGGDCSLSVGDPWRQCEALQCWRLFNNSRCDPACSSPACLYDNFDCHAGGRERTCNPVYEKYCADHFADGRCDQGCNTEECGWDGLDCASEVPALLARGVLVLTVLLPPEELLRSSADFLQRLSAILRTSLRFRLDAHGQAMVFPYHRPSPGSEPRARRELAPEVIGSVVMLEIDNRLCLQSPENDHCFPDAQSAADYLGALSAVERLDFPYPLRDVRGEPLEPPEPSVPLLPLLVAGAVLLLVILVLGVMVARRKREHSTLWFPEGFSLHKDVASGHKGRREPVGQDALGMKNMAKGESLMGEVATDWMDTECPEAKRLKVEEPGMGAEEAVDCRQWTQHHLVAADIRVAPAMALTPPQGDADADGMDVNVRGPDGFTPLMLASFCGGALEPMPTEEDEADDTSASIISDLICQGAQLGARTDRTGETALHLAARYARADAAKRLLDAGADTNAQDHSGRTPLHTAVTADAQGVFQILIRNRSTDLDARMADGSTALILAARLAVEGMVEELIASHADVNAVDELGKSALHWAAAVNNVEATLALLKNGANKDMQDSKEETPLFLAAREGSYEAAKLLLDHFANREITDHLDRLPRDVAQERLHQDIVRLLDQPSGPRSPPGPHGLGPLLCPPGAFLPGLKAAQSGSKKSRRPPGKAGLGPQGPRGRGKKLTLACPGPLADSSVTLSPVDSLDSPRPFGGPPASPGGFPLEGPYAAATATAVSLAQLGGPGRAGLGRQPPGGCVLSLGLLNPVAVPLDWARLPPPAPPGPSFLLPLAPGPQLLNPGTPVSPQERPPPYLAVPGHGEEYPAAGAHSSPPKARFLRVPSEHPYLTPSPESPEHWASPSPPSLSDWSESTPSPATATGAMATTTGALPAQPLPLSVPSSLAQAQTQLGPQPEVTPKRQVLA
# Torsin-1A-interacting protein 2 (Homo sapiens), sequence (Q8NFQ8 whole entry, looked up): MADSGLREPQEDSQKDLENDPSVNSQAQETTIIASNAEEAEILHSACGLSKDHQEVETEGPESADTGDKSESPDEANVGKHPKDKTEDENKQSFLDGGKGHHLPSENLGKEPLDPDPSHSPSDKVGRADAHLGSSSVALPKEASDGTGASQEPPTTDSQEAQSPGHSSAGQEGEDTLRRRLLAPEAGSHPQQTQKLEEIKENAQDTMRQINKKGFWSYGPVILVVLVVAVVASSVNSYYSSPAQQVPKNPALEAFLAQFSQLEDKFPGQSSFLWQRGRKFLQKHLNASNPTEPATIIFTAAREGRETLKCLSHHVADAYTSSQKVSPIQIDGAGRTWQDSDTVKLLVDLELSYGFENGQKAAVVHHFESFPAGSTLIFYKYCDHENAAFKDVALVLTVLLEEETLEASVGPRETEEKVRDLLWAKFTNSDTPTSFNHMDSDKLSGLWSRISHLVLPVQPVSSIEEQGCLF
smiles,measurement,setting,value
CCN1C(=O)[C@H]2[C@H]3[C@H](O)[C@H](O)CC(=NO[C@@H](C)c4cn([C@H](CO)Cc5ccccc5)nn4)[C@@H]3CC[C@H]2C1=O,composite z-score,[1],-0.687
same,composite z-score,[2],0.387
same,composite z-score,[3],-0.0704
same,composite z-score,[4],0.859
same,composite z-score,[5],1.51
same,composite z-score,[6],0.256
same,composite z-score,[7],0.971
same,z-score,[8],0.345 (inactive)
same,composite z-score,[9],0.759
same,composite z-score,[10],-0.226
same,composite z-score,[11],1.14
same,z-score,[12],0.149 (inactive)
same,z-score,[13],0.718 (inactive)
same,z-score,[14],0.726 (inactive)
same,composite z-score,[15],1.28
same,z-score,[16],0.194 (inactive)
same,composite z-score,[17],-0.264
same,composite z-score,[18],0.387
same,composite z-score,[19],0.988
same,composite z-score,[20],0.0346
CCOC(=O)[C@H](Cc1ccccc1)NC(=O)CCC1CC(OC(=O)NCCc2ccc(F)cc2)CC2(CCCC(COC(=O)NCC3CCCCC3)O2)O1 (stereo not given in full),composite z-score,[1],-0.509
same,composite z-score,[2],0.574
same,composite z-score,[3],-0.0425
same,composite z-score,[4],0.582
same,composite z-score,[5],1.42
same,composite z-score,[6],0.513
same,composite z-score,[7],1.1
same,z-score,[8],-0.692 (inactive)
same,composite z-score,[9],0.676
same,composite z-score,[10],-0.302
same,composite z-score,[11],1.55
same,z-score,[12],0.644 (inactive)
same,z-score,[13],0.432 (inactive)
same,z-score,[14],0.6 (inactive)
same,composite z-score,[15],2.4
same,z-score,[16],0.18 (inactive)
same,composite z-score,[17],-0.106
same,composite z-score,[18],0.53
same,composite z-score,[19],1.07
same,composite z-score,[20],0.0282
CON=C[C@@H](C)[C@H](OCc1ccccc1)C(C)C,composite z-score,[1],0.797
same,composite z-score,[2],0.0789
same,composite z-score,[3],-0.138
same,composite z-score,[4],-0.0499
same,composite z-score,[5],-0.12
same,composite z-score,[6],-0.575
same,composite z-score,[7],-0.502
same,z-score,[8],0.538 (inactive)
same,composite z-score,[9],-0.0062
same,composite z-score,[10],0.0373
same,composite z-score,[11],-1.25
same,z-score,[12],0.0195 (inactive)
same,z-score,[13],-0.596 (inactive)
same,z-score,[14],0.772 (inactive)
same,composite z-score,[15],-0.618
same,z-score,[16],-0.718 (inactive)
same,composite z-score,[17],-0.149
same,composite z-score,[18],0.314
same,composite z-score,[19],-0.154
same,composite z-score,[20],-0.158
Cn1c(=O)n2n(c1=O)[C@H]1[C@H](O)[C@@H]3O[C@@H]3C(=O)[C@H]1CC2,composite z-score,[1],-0.439
same,composite z-score,[2],0.197
same,composite z-score,[3],-0.128
same,composite z-score,[4],0.355
same,composite z-score,[5],0.584
same,composite z-score,[6],-0.208
same,composite z-score,[7],0.712
same,z-score,[8],0.101 (inactive)
same,composite z-score,[9],0.95
same,composite z-score,[10],0.0053
same,composite z-score,[11],-0.261
same,z-score,[12],0.954 (inactive)
same,z-score,[13],0.595 (inactive)
same,z-score,[14],0.672 (inactive)
same,composite z-score,[15],0.485
same,z-score,[16],0.442 (inactive)
same,composite z-score,[17],-0.13
same,composite z-score,[18],0.457
same,composite z-score,[19],0.557
same,composite z-score,[20],-0.0508
COC(=O)[C@H](C)NC(=O)CCC1CC(OC(=O)NCCc2ccc(F)cc2)CC2(CCCC(COC(=O)NCc3cccc(C(F)(F)F)c3)O2)O1 (stereo not given in full),composite z-score,[1],-0.632
same,composite z-score,[2],0.041
same,composite z-score,[3],-0.0265
same,composite z-score,[4],0.624
same,composite z-score,[5],1.36
same,composite z-score,[6],0.0829
same,composite z-score,[7],0.729
same,z-score,[8],0.286 (inactive)
same,composite z-score,[9],0.829
same,composite z-score,[10],-0.0645
same,composite z-score,[11],0.292
same,z-score,[12],-0.207 (inactive)
same,z-score,[13],1.18 (inactive)
same,z-score,[14],0.52 (inactive)
same,composite z-score,[15],1.79
same,z-score,[16],0.723 (inactive)
same,composite z-score,[17],-0.0668
same,composite z-score,[18],1.01
same,composite z-score,[19],0.581
same,composite z-score,[20],-0.0647
